TIM10 inh – inhibits growth of TIM10 yeast strain; S. cerevisiae TIM10 strain growth, BacTiter-Glo luminescence, 24 h; AID 463195; hit rate 1.4% among 330,000; inhibition, % at 10 µM;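 active = inhibition of 40% or more at the single tested concentration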;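 also: wild-type TIM10 isogenic control strain grown at permissive 25 °C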
tim23-1 inh – growth inhibitors of tim23-1 mutant yeast | S. cerevisiae tim23-1 growth, BacTiter-Glo luminescence, 24 h | inhibition, % at 20 µM | hit rate 1.3% among 330,000 | AID 463212;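 active = growth inhibition of the mutant yeast at or above 50%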;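 also: temperature-sensitive mutant grown at 25 °C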
PfHsp90 yeast 2 – inhibits growth of yeast expressing Plasmodium falciparum Hsp90 | inhibition, % at 9.4 µM | S. cerevisiae expressing PfHsp90, BacTiter-Glo ATP, 48 h; yeast lacking PDR1 and PDR3 efflux regulators | hit rate 0.32% among 310,000;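 active = every replicate shows inhibition above about 80%, whatever the replicate mean, limit read from the data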
tim10-1 inh – growth inhibitors of tim10-1 mutant yeast | S. cerevisiae tim10-1 ts strain growth, BacTiter-Glo, 24 h | hit rate 2.2% among 330,000 | inhibition, % at 20 µM;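 active = inhibition of at least 40%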;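 also: mutant grown at 25 °C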
SKKanGAS inh – blocks kanamycin growth of S. pyogenes SKKanGAS strain. BacTiter-Glo, 6 h. inhibition, % at 7.5 µM. hit rate 1.3% among 300,000. AID 1662;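 active = mean replicate score, as percent of positive control median, at least 50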;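 also: strain carries kanamycin resistance gene driven by streptokinase promoter and grows in 40 µg/ml kanamycin; loss of luminescence reflects streptokinase promoter inhibition or plain growth inhibition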
EBI2 antag – blocks human EBI2 receptor beta-arrestin signaling | P32249 | EBI2 beta-arrestin recruitment, luminescence, 7a,25-OHC stimulated | inhibition, % at 5 µM | hit rate 0.81% among 360,000; in the data active = inhibition above about 38%;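 also: enzyme fragment complementation signal reports receptor beta-arrestin coupling in cells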
Target sequence (P32249 whole entry, looked up, the tested form may be a part): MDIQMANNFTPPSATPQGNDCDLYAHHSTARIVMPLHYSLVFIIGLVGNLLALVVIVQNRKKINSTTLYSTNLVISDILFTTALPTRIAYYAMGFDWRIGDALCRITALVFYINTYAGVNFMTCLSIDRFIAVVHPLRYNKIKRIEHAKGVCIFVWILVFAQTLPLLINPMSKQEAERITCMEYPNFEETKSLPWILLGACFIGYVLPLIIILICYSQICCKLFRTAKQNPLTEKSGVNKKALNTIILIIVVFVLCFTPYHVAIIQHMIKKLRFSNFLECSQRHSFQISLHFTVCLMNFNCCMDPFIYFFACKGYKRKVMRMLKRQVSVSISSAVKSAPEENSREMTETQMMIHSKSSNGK
EBI2 conf – EBI2 (human) antagonism, single concentration confirmation. shares compounds with EBI2 antag. EBI2 beta-arrestin luminescence, 7a,25-OHC antagonism. inhibition, % at 5 µM. hit rate 29% among 2,400;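 active = inhibition of at least 50%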
EBI2 agonist – EBI2 agonism counter-screen; shares compounds with EBI2 antag; EBI2-expressing cells, agonist mode, luminescence, 60 min; 0% vehicle, 100% 7α,25-dihydroxycholesterol control; activation, % at 5 µM; 2,400 tested, under 10 active;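 active = activation of at least 50%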
bGal counter – inhibits E. coli beta-galactosidase, counter-screen for EBI2 antagonists; purified beta-galactosidase, luminescent Galacton Star, 15 min; inhibition, % at 5 µM; shares compounds with EBI2 antag; hit rate 1% among 2,400;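 active = replicate-average signal at least 3 plate SD below neutral wells, shown as high inhibition, flagging enzyme-inhibiting false positives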;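 also: higher means stronger loss of beta-gal luminescence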
Large screens that a line does not name were inactive (follow-up assays come after a bar, where shown). Shown are actives, neighbours in structure and some others; about 4.7% of the full set was active somewhere.

CN1C(=O)c2ccc(C(=O)Nc3ccc4c(c3)OCO4)cc2C1=O	EBI2 antag 45 | EBI2 conf inactive | EBI2 agonist inactive | bGal counter inactive
Cc1cccc(N2CCN(C(=O)COc3noc4nc(C)cc(C)c34)CC2C)c1 (stereo not drawn)	none (no result: TIM10 inh, tim23-1 inh, PfHsp90 yeast 2, tim10-1 inh, SKKanGAS inh)
CCCC(=O)N1CCN(c2nnc(-c3ccccc3)c3ccccc23)CC1	none
CC(NCCCOc1cccc2ccccc12)c1ccccc1 (stereo not drawn)	none
Cc1ccc2oc(=O)c3cnn(CC(=O)N4CCc5ccccc5C4)c3c2c1	EBI2 antag 47 (no result: PfHsp90 yeast 2) | EBI2 conf inactive | EBI2 agonist inactive | bGal counter inactive
COc1ccccc1-c1cc(C(F)(F)F)nc(S(=O)(=O)CCCC(=O)Nc2cc(C)on2)n1	none
COc1cc(NC(=S)Nc2ccccn2)cc(OC)c1OC	none
c1ccc(-n2nnnc2-c2cccc3ccccc23)cc1	none (no result: TIM10 inh, tim23-1 inh, PfHsp90 yeast 2, tim10-1 inh, SKKanGAS inh)
O=C(Cn1ncc2c(=O)oc3ccccc3c21)N(Cc1ccco1)C1CCCCC1	EBI2 antag 56 | EBI2 conf inactive | EBI2 agonist inactive | bGal counter inactive
CSc1ccc(/C=C/C(=O)N2CCCN(C)CC2)cc1	EBI2 antag 87.0 | EBI2 conf 57.3 | EBI2 agonist inactive | bGal counter inactive
O=C(NCCCN1CCCC1=O)Nc1ccc([N+](=O)[O-])cc1	none
C(=C\c1ccccc1)/CN1CCN(C(c2cccc3ccccc23)c2nnnn2-c2ccc3c(c2)OCCO3)CC1 (stereo not drawn)	EBI2 antag 55 (no result: TIM10 inh, tim23-1 inh, PfHsp90 yeast 2, tim10-1 inh, SKKanGAS inh) | EBI2 conf inactive | EBI2 agonist inactive | bGal counter inactive
CC1(c2cccs2)CC(c2cccs2)=C(C#N)C(=O)N1 (stereo not drawn)	EBI2 antag 84.8 | EBI2 conf 64.2 | EBI2 agonist inactive | bGal counter inactive
Cc1cc(S(=O)(=O)N(Cc2ccc(C(C)(C)C)cc2)Cc2cccs2)ccc1-n1cnnn1	EBI2 antag 48.4 | EBI2 conf inactive | EBI2 agonist inactive | bGal counter inactive
COc1ccc(CCNC(=O)/C(C#N)=C/c2cccc(OCc3ccccc3)c2)cc1OC	EBI2 antag 53 | EBI2 conf inactive | EBI2 agonist inactive | bGal counter inactive
CCCC(C)NC(=O)COc1ccc(Sc2ccc(OCC(=O)NC(C)CCC)cc2)cc1 (stereo not drawn)	EBI2 antag 43.3 | EBI2 conf inactive | EBI2 agonist inactive | bGal counter inactive
CCOC(=O)N1CCN(C(=O)c2cc3c(s2)-c2c(C)cccc2OC3)CC1	EBI2 antag 91 | EBI2 conf 87 | EBI2 agonist inactive | bGal counter inactive
Cc1cc(OCC(=O)N(C)Cc2ccccc2)ccc1Br	EBI2 antag 91.4 | EBI2 conf 86.7 | EBI2 agonist inactive | bGal counter inactive
COc1ccc(CN(C)C(C)C(=O)Nc2cccc3ccccc23)cc1 (stereo not drawn)	none
O=C(NCCc1c[nH]c2ccccc12)C(=O)NCC(c1ccco1)N1CCN(c2ccc(F)cc2)CC1 (stereo not drawn)	EBI2 antag 41.0 | EBI2 conf inactive | EBI2 agonist inactive | bGal counter inactive
CN(C)c1ccc(S(=O)(=O)N2CCCCC2)cc1NC(=O)COc1ccccc1F	none
CC(C)C[C@@H](CN1CCC[C@@H]1CN1C(=S)NC[C@@H]1Cc1ccc(O)cc1)N1C[C@H](Cc2ccc(O)cc2)N(CC2CCCCCC2)C1=S	EBI2 antag 84.7 (no result: TIM10 inh, tim23-1 inh, PfHsp90 yeast 2, tim10-1 inh, SKKanGAS inh) | EBI2 conf inactive | EBI2 agonist inactive | bGal counter inactive
CC(C)(C)C1CCC(=O)N(CCOc2ccccc2)CC1 (stereo not drawn)	EBI2 antag 52.2 | EBI2 conf inactive | EBI2 agonist inactive | bGal counter inactive
CC(=O)NCc1ccc(S(=O)(=O)NC(C(=O)O)C(C)C)cc1 (stereo not drawn)	none
Cc1cccc(C)c1N1CCN(C(=O)Nc2ccc3c(c2)OCCO3)CC1	EBI2 antag 63.9 | EBI2 conf 54.4 | EBI2 agonist inactive | bGal counter inactive
Cc1ccc(Oc2nc3ccccn3c(=O)c2/C=C(\C#N)C(=O)Nc2c(C)n(C)n(-c3ccccc3)c2=O)cc1	EBI2 antag 57 | EBI2 conf 62 | EBI2 agonist inactive | bGal counter inactive
O=C(c1ccc(Br)s1)N1CCN(C/C=C/c2ccccc2)CC1	EBI2 antag 42.8 (no result: PfHsp90 yeast 2) | EBI2 conf inactive | EBI2 agonist inactive | bGal counter inactive
CSc1ccccc1OCc1cc(C(=O)N[C@H]2CCCCNC2=O)no1	none
COc1cc(/C=N/n2cnnc2-n2nc(C)cc2C)cc([N+](=O)[O-])c1O	none
CCN1CCN(C(=O)/C=C/c2ccc(C)cc2)CC1	EBI2 antag 95 | EBI2 conf 84 | EBI2 agonist inactive | bGal counter inactive
O=C(c1ccccc1)C(Nc1cccc([N+](=O)[O-])c1)c1ccccc1 (stereo not drawn)	none (no result: TIM10 inh, tim23-1 inh, PfHsp90 yeast 2, tim10-1 inh, SKKanGAS inh)
Cc1ccc(CNC(=O)C2CCN(S(=O)(=O)c3c(C)noc3/C=C/c3ccco3)CC2)cc1	EBI2 antag 65.2 | EBI2 conf inactive | EBI2 agonist inactive | bGal counter inactive
CCCS(=O)(=O)NC(=O)C1(C)CCCN(C(=O)c2ccccc2F)C1 (stereo not drawn)	none (no result: TIM10 inh, tim23-1 inh, PfHsp90 yeast 2, tim10-1 inh, SKKanGAS inh)
CCCN(CC(=O)Nc1ccccc1C)C(=O)COc1c(C)cccc1C	none (no result: SKKanGAS inh)
COc1ccc(OCC(=O)N2CCN(S(=O)(=O)c3ccc4c(c3)OCCO4)CC2)cc1	EBI2 antag 82.0 (no result: TIM10 inh, tim23-1 inh, PfHsp90 yeast 2, tim10-1 inh, SKKanGAS inh) | EBI2 conf 54.7 | EBI2 agonist inactive | bGal counter inactive
CC1CCc2sc3ncnc(N4CCN(CCO)CC4)c3c2C1 (stereo not drawn)	none
O=[N+]([O-])c1cccc(-c2nc(-c3cccs3)c(-c3cccs3)[nH]2)c1	none
Cc1ccc(/C=C/C(=O)N2CCCN(C(=O)/C=C/c3ccc(C)cc3)CC2)cc1	EBI2 antag 94 | EBI2 conf 82 | EBI2 agonist inactive | bGal counter inactive
Cc1cc(C)n(-c2ccc(C(=O)N3CCN(c4ccccn4)CC3)cc2)n1	none (no result: SKKanGAS inh)
COc1cc2cc(C(c3nnnn3C3CCCCC3)N(C)C3CCCCC3)c(=O)[nH]c2cc1OC (stereo not drawn)	EBI2 antag 36 | EBI2 conf inactive | EBI2 agonist inactive | bGal counter inactive
Cc1ccc(C2=CN(Cc3ccccc3)CCC2=O)cc1	EBI2 antag 44.1 (no result: SKKanGAS inh) | EBI2 conf inactive | EBI2 agonist inactive | bGal counter inactive
CC(=O)c1ccc(N=c2scc(C)n2C(C)C)cc1	none

Screening results from PubChem.
